Results reported in PubChem BioAssay AID743395 (Broad Institute, 2014).
In all, about 1,200 compounds went through this assay and about 480 (40%) were called active. No rule for the calls is given here. So high a share suggests a set chosen from earlier hits. The list is a sample of the results. Measured potencies and affinities stand elsewhere.

Test: HepG2 cell cytotoxicity, dose response, cytotoxicity control, CellTiter-Glo luminescence, cherry-pick, set 2 (AID 743395)
Details: HepG2 viability, CellTiter-Glo ATP luminescence, 72 h; series mostly up to 26 µM

Row | Structure (SMILES) | outcome
1 | CCOC(=O)c1[nH]c(C)c(/C(O)=C2\C(=O)C(=O)N(CCCN3CCOCC3)C2c2cccs2)c1C (stereo not given) | inactive
2 | CC(C)CC1Nc2ncnc(N3CCN(c4ccccn4)CC3)c2N(Cc2ccc(Br)cc2)C1=O (stereo not given) | inactive
3 | COc1ccc(-n2nnnc2C(c2ccccc2)N2CCN(C/C=C/c3ccccc3)CC2)cc1 (stereo not given) | inactive
4 | O=C(NNC(=O)c1ccncc1)Nc1ccc(Cl)cc1 | inactive
5 | CCN1C(=O)[C@H]2[C@@H](c3ccc(-c4ccc(Cl)c(Cl)c4)cc3)N[C@@](C)(C(=O)OC)[C@H]2C1=O | inactive
6 | NC(=O)CC(NC(=O)Cc1ccc(Br)cc1)c1ccc(NC2CC3CCC2C3)c([N+](=O)[O-])c1 (stereo not given) | inactive
7 | CN(C)/C=C1\C=C2C(=O)c3ccccc3N2C1=O | inactive
8 | CC(O)CNc1nc(N)[nH]c(=O)c1N=Nc1ccccc1 (stereo not given) | inactive
9 | CCC(C(=O)OCC(=O)C1(O)CCC2C3CCC4=CC(=O)CCC4(C)C3C(O)CC21C)C(C)C (stereo not given) | inactive
10 | OC[C@@H]1[C@@H](c2ccccc2)C2(CN(Cc3ccccc3F)C2)N1Cc1ccccc1F | inactive
11 | NC(=O)c1cc(Cl)ccc1OCC(=O)NC1CC1 | inactive
12 | O=C(c1ccccc1F)N1CC[C@@H]2[C@H](CO)Nc3ccc(Br)cc3[C@@H]21 | inactive
13 | COc1ccc(C#Cc2ccc3c(c2)[C@@H]2[C@@H](CCN2C(=O)c2cccc(F)c2)[C@@H](CO)N3)cc1 | inactive
14 | O=C(NCc1nnnn1-c1ccc(Cl)cc1)C(=O)c1c[nH]c2ccccc12 | inactive
15 | COc1ccc(NC(=O)N[C@@H]2CC[C@@H](CCn3cc(-c4ccc(F)cc4)nn3)O[C@@H]2CO)cc1 | inactive
16 | NNC(=O)c1[nH]c2ccc(Cl)cc2c1-c1ccccc1 | inactive
17 | O=C(NC(Cc1ccccc1)C(=O)N1CCN(S(=O)(=O)c2ccccc2F)CC1)c1ccccc1 (stereo not given) | inactive
18 | CC1CN(S(=O)(=O)c2cccc(C(=O)Nc3cc(Cl)ccc3N3CCOCC3)c2)CC(C)O1 (stereo not given) | inactive
19 | CC(C)(C)C(=O)OCc1nc(-c2ccc(O)c(O)c2)cs1 | inactive
20 | CO[C@@H](CN(C)S(=O)(=O)c1ccc(C)cc1)[C@H](C)CN([C@H](C)CO)S(=O)(=O)c1cccc(Cl)c1 | inactive
21 | COc1ccc(CNC(=O)c2cc3c(c(-c4cccc(-c5ccc(C#N)cc5)c4)n2)[C@@H](CCO)N([S@](=O)C(C)(C)C)C3)cc1 | inactive
22 | COc1cccc(C(=O)c2c[nH]c(C(=O)NCCCN3CCOCC3)c2)c1 | inactive
23 | CC(Sc1nc2ccccc2c(=O)n1C)C(=O)Nc1ccc2c(c1)OCCO2 (stereo not given) | inactive
24 | c1ccc(CCN(Cc2ccccc2)Cc2nc(C3CC3)no2)cc1 | inactive
25 | O=C(CCN1CCCCC1)N1CCc2c([nH]c3ccccc23)C1c1cccnc1 (stereo not given) | inactive

Row | Structure (SMILES) | outcome
26 | COc1ccc(OC)c(N/C(N)=N/c2nc(C)cc(C)n2)c1 | inactive
27 | COc1cc(C(O)CO)ccc1OS(=O)(=O)O (stereo not given) | inactive
28 | COc1ccc2c(c1OC)OCC2C (stereo not given) | inactive
29 | Cc1cc(C)nc(N(C#N)Cc2cccc(Cl)c2)n1 | inactive
30 | CCOc1ccc(C(=O)NCC(=O)NNC(=O)c2cc(C)oc2C)cc1OCC | inactive
31 | Cc1cccc(C(=O)OCC(=O)NC(C)C2CC3CCC2C3)c1O (stereo not given) | inactive
32 | Cc1ccc(-n2cc(-c3ccccc3)c3c(N4CCOCC4)ncnc32)cc1 | inactive
33 | O=C(C(Cc1ccccc1)n1cccc1)N1CCCCC1 (stereo not given) | inactive
34 | CC(C)(C)C1COc2ccccc2N1C(=O)c1cccc(Cl)c1 (stereo not given) | inactive
35 | C/C=C/c1ccc2c(c1)O[C@@H](CN(C)C(=O)Nc1cccc(F)c1)[C@H](C)CN([C@H](C)CO)S2(=O)=O | inactive
36 | Cc1cc2c(s1)Nc1ccccc1N=C2N1CCN(C)CC1 | inactive
37 | CCN[C@H]1CN(CCCOC)S(=O)(=O)c2sc(S(N)(=O)=O)cc21 | inactive
38 | O=C(c1ccc2ccccc2c1)N1CCN(Cc2ccccc2)CC1 | inactive
39 | Cc1cccc(N2CCN(C(=O)c3c(-c4ccccc4Cl)noc3C)CC2)c1C | inactive
40 | NC1(C(=O)O)CC1 | inactive
41 | O=c1cnc2ccccc2n1CC1CCCCC1 | inactive
42 | Cc1cc(C)c(/C=C2\C(=O)Nc3ccccc32)[nH]1 | inactive
43 | Cc1cccc(N(C)S(=O)(=O)c2ccc(-c3cc(C)no3)s2)c1 | inactive
44 | CC(OC(=O)c1cccs1)C(=O)NC1CCCCC1C (stereo not given) | inactive
45 | Cc1cc(C(=O)N/N=C/c2ccc([N+](=O)[O-])cc2)c2ccccc2n1 | inactive
46 | CN(C)c1ccc2c(c1)[C@@H]1C[C@@H](CC(=O)NCc3ccc(Oc4ccccc4)cc3)O[C@H](CO)[C@@H]1O2 | inactive
47 | CCN(CC(=O)Nc1cc(Cl)ccc1-n1cncn1)Cc1nc2ccccc2c(=O)[nH]1 | inactive
48 | Cc1cc(C(=O)N2CC=C(c3ccccc3)CC2)c2ccccc2n1 | inactive
49 | CCN(C(=O)COC(=O)c1cc2c(s1)CCCC2)c1c(N)n(Cc2ccccc2)c(=O)[nH]c1=O | inactive
50 | O=S(=O)(Nc1ccc(F)cc1Cl)c1ccc(-c2cnc(C3CC3)o2)cc1 | inactive

Row | Structure (SMILES) | outcome
51 | COc1ccccc1NS(=O)(=O)c1cc(-c2cnc(C3CC3)o2)ccc1C | inactive
52 | CC(C)c1cccc(-c2csc(C(O)c3ccco3)n2)c1 (stereo not given) | inactive
53 | COc1ccc(OC)c(-c2nnc3n2N=C(c2ccc(OC)c(OC)c2)CS3)c1 | inactive
54 | Cc1cc(N2CCCC2)c(F)cc1/C=C\[N+](=O)[O-] | inactive
55 | NS(=O)(=O)c1ccc2nc(NC(=O)c3ccc4c(c3)OCCO4)sc2c1 | inactive
56 | C/C=C/c1ccc([C@@H]2[C@H](CO)N(CC3CC3)[C@H]2CNC(=O)c2ccccc2)cc1 | inactive
57 | CCOc1ccc(S(=O)(=O)N2CCCCC2)cc1NC(=O)c1ccccc1 | inactive
58 | COc1ccc(-c2nc(-c3cccc(C)c3)no2)cc1OC | inactive
59 | Nc1ccc(S(=O)(=O)Nc2cnc3ccccc3n2)cc1 | inactive
60 | COc1ccc(S(=O)(=O)Cc2ccc(C(=O)N3CCN(c4cccc(C)c4)C(C)C3)o2)cc1 (stereo not given) | inactive
61 | Cc1ccccc1OCC(=O)OCC(=O)NCCc1ccccc1 | inactive
62 | COC(=O)C[C@@H]1CC[C@@H]2[C@H](COc3ccc(NC(=O)c4cc(C)on4)cc3C(=O)N2C)O1 | inactive
63 | CC(=O)N1Cc2cc(C(=O)NCC(F)(F)F)nc(-c3cccc(-c4cccnc4)c3)c2[C@@H]1CCO | inactive
64 | CN(Cc1c(F)cccc1Cl)C(=O)c1ccc(NC(=O)CC2SC(N3CCCCC3)=NC2=O)cc1 (stereo not given) | inactive
65 | Cc1noc(NS(=O)(=O)c2ccc(N/C=C\C(=O)c3ccccc3)cc2)c1C | inactive
66 | COc1cc(OC)cc(C(=O)NC(=S)Nc2ccc3oc(=O)ccc3c2)c1 | inactive
67 | O=C(c1[nH]ncc1-c1ccc(Cl)cc1)C1CO1 (stereo not given) | inactive
68 | S=C(NCc1ccco1)NCC1CCCO1 (stereo not given) | inactive
69 | Cc1cc2nnc(SCC(=O)NCc3ccco3)n2c2ccccc12 | inactive
70 | CCCCC1(C2CCCC2)NC(=O)NC1=O (stereo not given) | inactive
71 | CNS(=O)(=O)c1cccc(C(=O)OCC(=O)c2cc(C)n(CC3CCCO3)c2C)c1 (stereo not given) | inactive
72 | O=Cc1ccccc1OCc1ccc2c(c1)OCO2 | inactive
73 | CCOC1=C2[C@@H](CN(S(=O)(=O)c3ccc(C)cc3)[C@H]2c2ccc(Cl)cc2)[C@H]2C(=O)N(c3ccccc3)C(=O)[C@H]2C1 | inactive
74 | COc1cc(C(=O)c2cocc2C(=O)c2ccc3c(c2)OCO3)cc(OC)c1OC | inactive
75 | COc1ccc(N(C)S(=O)(=O)c2cccc(C(=O)NCC3CCCCC3)c2)cc1 | inactive

Row | Structure (SMILES) | outcome
76 | COCCNC(=O)C1CCCN(C(=O)c2ccc3sccc3c2)CC1 (stereo not given) | inactive
77 | COc1ccc2c3c([nH]c2c1)[C@H](CO)N(C(=O)Nc1ccc(F)cc1)CC31CCN(S(=O)(=O)c2ccccc2)CC1 | inactive
78 | COc1ccc2c(c1)[nH]c1c(=O)n(/N=C/c3ccc(OC)c(CN4CCCC4)c3)cnc12 | inactive
79 | CCCNC(=O)N1CC2(CN(CC3CCCCC3)C2)c2c(n(C)c3cc(OC)ccc23)[C@H]1CO | inactive
80 | COc1ccc2c3c(n(C)c2c1)[C@H](CO)NCC31CCN(Cc2cc(-c3ccccc3)on2)CC1 | inactive
81 | COCC(=O)N1C[C@@H]2[C@H](c3ccccc31)[C@H](CO)N2Cc1ccc(OC)cc1 | inactive
82 | Cc1sc(NC(=S)NC(=O)CCc2ccccc2)c(C(N)=O)c1C | inactive
83 | COCCNC(=O)NC12CC3(C)CC(C)(CC(C)(C3)C1)C2 | inactive
84 | COc1ccccc1C(=O)Nc1onc(C)c1C#N | inactive
85 | COc1cccc(CNC(=O)CSc2nc3ccc(C)cc3[nH]2)c1 | inactive
86 | COc1cccc(N2CCN(C(=O)c3ccc(CS(=O)c4ccc(Cl)cc4)o3)CC2)c1 (stereo not given) | inactive
87 | CC(C)(C)c1csc(NC(=O)Cc2cccs2)n1 | inactive
88 | CN1CCN(C(=O)c2ccc(CN(c3ccccc3)S(=O)(=O)c3ccccc3)cc2)CC1 | inactive
89 | Cc1ccc(S(=O)(=O)N[C@H](C(=O)OCC(=O)NC(=O)C2CCCCC2)C(C)C)cc1 | inactive
90 | CC(C)c1ccc(NC(=O)CN2C(=O)NC3(CCCCCCC3)C2=O)cc1 | inactive
91 | CSc1ccccc1NC(=O)COC(=O)CCC(=O)c1ccc(F)cc1 | inactive
92 | CC(=O)OCCn1c2nc(=O)[nH]c(=O)c-2nc2cc(C)c(C)cc21 | inactive
93 | COc1cccc(NC(=O)N(C)C[C@H]2OCc3ccccc3-c3c(n(C)c4ccccc34)C(=O)N([C@H](C)CO)C[C@H]2C)c1 | inactive
94 | O=C(c1[nH]ncc1-c1cccc(Br)c1)C1CO1 (stereo not given) | inactive
95 | CC(C)CCNC(=O)C(=O)Nc1ccc2c(c1)N(S(=O)(=O)c1cccs1)CCC2 | inactive
96 | CCOC(=O)C1=CN(Cc2cccc(I)c2)S(=O)(=O)N(C)C1C (stereo not given) | inactive
97 | CC(C)c1nc2oc3c(NCCO)ncnc3c2c2c1COC(C)(C)C2 | inactive
98 | COc1cc(-c2cnc3c(NC=O)cc(-c4cccc(C(F)(F)F)c4)cn23)cc(OC)c1OC | inactive
99 | O=CNc1cc(-c2ccc(C(=O)NC3CC3)cc2)cn2c(-c3ccccc3)cnc12 | inactive
100 | COc1ccc(-c2cnc3c(NC=O)cc(-c4ccccc4)cn23)cc1OC | inactive
